Results on 9 compounds are retold here after PubChem BioAssay (Tox21).

Structures are written as SMILES. Values joined by “and” are separate entries in the source; they are usually repeats but may differ in a detail not shown here. Identical values can stand only once. Records with an inconclusive call do not appear. Active and inactive are the calls of the source. Unless noted, calls come from the whole dose curve; as a rule, active = well fitted curve in the direction sought with a large enough effect in the repeat runs; inconclusive = weak or mixed curves; inactive = no such curve, though single readings can be large; an effect the other way counts as inactive or inconclusive.

A short description of test [1]: qHTS assay to identify small molecule antagonists of the glucocorticoid receptor (GR) signaling pathway - cell viability counter screen (AID 720693). Note: nearly all actives have a fitted effect of over 55% in size.
Test [2] is described as follows: qHTS assay for identifying genotoxic compounds that show differential cytotoxicity against isogenic chicken DT40 cell lines with known DNA damage response pathways - wild type cell line (AID 743012). Note: nearly all actives have a fitted effect of over 60% in size. Note: potency is the fitted concentration of half-maximal effect. In outline:
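Quantitative HTS on parental DT40 cells: 40 h compound treatment at 37 C/5% CO2, with viability then determined by CellTiter-Glo luminescence. Values serve as the DNA repair-proficient reference for differential cytotoxicity.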
In general terms: In qHTS, concentration-response curves come from the screen itself.

Test [3] can be described thus: qHTS assay for identifying genotoxic compounds that show differential cytotoxicity against isogenic chicken DT40 cell lines with known DNA damage response pathways - Rev3 mutant cell line (AID 743014). Note: nearly all actives have a fitted effect of over 55% in size. Note: potency is the fitted concentration of half-maximal effect.
The nature of test [4]: qHTS assay for identifying genotoxic compounds that show differential cytotoxicity against isogenic chicken DT40 cell lines with known DNA damage response pathways - Rad54/Ku70 mutant cell line (AID 743015). Note: nearly all actives have a fitted effect of over 60% in size. Note: potency is the fitted concentration of half-maximal effect.
Test [5] can be described thus: qHTS assay to identify small molecule antagonists of the androgen receptor (AR) signaling pathway - cell viability counter screen (AID 743033; note: nearly all actives have a fitted effect of over 45% in size).
Test [6] in a line: qHTS assay to identify small molecule antagonists of the androgen receptor (AR) signaling pathway using the MDA cell line - cell viability counter screen (AID 743041; note: nearly all actives have a fitted effect of over 45% in size). An outline of the steps: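 Cells were plated at 3,000 per well and left 5 h. Compounds in DMSO were then pinned in, followed by R1881. After 16 h at 37C, CellTiter-Fluor fluorescence gave viability.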
Test [7] can be described thus: qHTS assay to identify small molecule antagonists of the thyroid receptor (TR) signaling pathway - cell viability counter screen (AID 743064). Note: nearly all actives have a fitted effect of over 50% in size. Note: potency is the fitted concentration of half-maximal effect. An outline of the steps:
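Viability of T3-stimulated (1 nM final) GH3.TRE-Luc cells is measured by CellTiter-Fluor fluorescence after 23.5 h compound exposure at 37 °C plus 30 min reagent incubation.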

Test [8] addresses Estrogen receptor (Homo sapiens) (UniProt P03372). Put plainly: qHTS assay to identify small molecule antagonists of the estrogen receptor alpha (ER-alpha) signaling pathway (AID 743069; active = well fitted curve in the direction sought with a large enough effect in the signal ratio in the repeat runs, not every such curve was filed as active; the % refers to the signal ratio). In outline: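 ER-alpha-UAS-bla GripTite HEK293 line; 2% charcoal-stripped FBS overnight; plated, 4 hr 37C/5% CO2; cpd in DMSO + 17beta-estradiol, 18 hr 37C; LiveBLAzer B/G FRET substrate 2 hr RT; fluorescence intensity.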

Test [9] can be described thus: qHTS assay to identify small molecule antagonists of the estrogen receptor alpha (ER-alpha) signaling pathway - cell viability counter screen (AID 743074; calls by dose curve;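 note: HEK293 cells carrying ER-alpha-UAS-bla reporter stimulated with 17beta-estradiol; nearly all actives have a fitted effect of over 45% in size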).
In test [10] the target is Estrogen receptor (Homo sapiens) (UniProt P03372). Put plainly: qHTS assay to identify small molecule agonists of the estrogen receptor alpha (ER-alpha) signaling pathway (AID 743075; calls by dose curve;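 note: HEK293 GripTite cells with ER-alpha and UAS-driven beta-lactamase reporter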).
Estrogen receptor (Homo sapiens), sequence (P03372 whole entry, looked up): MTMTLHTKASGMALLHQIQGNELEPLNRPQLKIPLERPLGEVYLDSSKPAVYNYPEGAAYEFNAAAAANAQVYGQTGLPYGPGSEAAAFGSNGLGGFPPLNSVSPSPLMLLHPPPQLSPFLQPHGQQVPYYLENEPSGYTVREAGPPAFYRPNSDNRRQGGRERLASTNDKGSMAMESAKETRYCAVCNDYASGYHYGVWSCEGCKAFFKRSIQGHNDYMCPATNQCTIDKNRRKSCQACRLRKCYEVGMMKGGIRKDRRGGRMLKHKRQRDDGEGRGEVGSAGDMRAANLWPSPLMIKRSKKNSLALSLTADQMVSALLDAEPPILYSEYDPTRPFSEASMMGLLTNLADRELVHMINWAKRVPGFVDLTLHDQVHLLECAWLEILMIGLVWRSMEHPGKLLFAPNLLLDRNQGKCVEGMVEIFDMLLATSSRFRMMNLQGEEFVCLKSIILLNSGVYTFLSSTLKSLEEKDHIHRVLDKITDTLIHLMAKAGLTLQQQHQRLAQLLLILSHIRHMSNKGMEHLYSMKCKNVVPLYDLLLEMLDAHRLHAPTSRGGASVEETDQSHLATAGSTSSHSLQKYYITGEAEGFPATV
For test [11] the target is unchanged. Briefly: qHTS assay to identify small molecule agonists of the estrogen receptor alpha (ER-alpha) signaling pathway using the BG1 cell line (AID 743079). Note: nearly all actives have a fitted effect of over 20% in size. Particulars: BG1Luc4E2 cells, ERE-luciferase agonist, 22 h; activation: at 70.3 µM (top of the series).
A short description of test [12]: qHTS assay to identify small molecule antagonists of the estrogen receptor alpha (ER-alpha) signaling pathway using the BG1 cell line (AID 743080; calls by dose curve;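 note: BG1 cells stimulated with 17beta-estradiol alongside compound; nearly all actives have a fitted effect of over 25% in size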; note: potency is the fitted concentration of half-maximal effect). In outline:
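BG1-Luc-4E2 cells (endogenous full-length ER-alpha, 4xERE luciferase) hormone-starved 5 days in charcoal-stripped FBS, plated 4,000/well for 24 h, then compound plus 17beta-estradiol for 21.5 h at 37 C; ONE-Glo luminescence read.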

Test [13] can be described thus: qHTS assay to identify small molecule antagonists of the estrogen receptor alpha (ER-alpha) signaling pathway using the BG1 cell line - cell viability counter screen (AID 743081).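 Note: compound given together with 17beta-estradiol as the ER stimulus; nearly all actives have a fitted effect of over 45% in size.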 Note: potency is the fitted concentration of half-maximal effect.
Another test has as its target Aromatase (Homo sapiens) (UniProt P11511). Briefly: qHTS assay to identify aromatase inhibitors (AID 743083). Note: nearly all actives have a fitted effect of over 55% in size.
Test [14] deals with Androgen receptor (Homo sapiens) (UniProt P10275). Briefly: qHTS assay to identify small molecule antagonists of the androgen receptor (AR) signaling pathway (AID 743035; active = well fitted inhibition curve with a large enough effect in the signal ratio in the repeat runs, not every such curve was filed as active; the % refers to the signal ratio). In outline: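 Cell line: GeneBLAzer AR-UAS-bla GripTite (HEK293). Stimulus: R1881 added after compound. Exposure: 16 h, 37C, 5% CO2. Readout: LiveBLAzer B/G FRET fluorescence after 2 h at room temperature.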
Androgen receptor (Homo sapiens), sequence (P10275 whole entry, looked up): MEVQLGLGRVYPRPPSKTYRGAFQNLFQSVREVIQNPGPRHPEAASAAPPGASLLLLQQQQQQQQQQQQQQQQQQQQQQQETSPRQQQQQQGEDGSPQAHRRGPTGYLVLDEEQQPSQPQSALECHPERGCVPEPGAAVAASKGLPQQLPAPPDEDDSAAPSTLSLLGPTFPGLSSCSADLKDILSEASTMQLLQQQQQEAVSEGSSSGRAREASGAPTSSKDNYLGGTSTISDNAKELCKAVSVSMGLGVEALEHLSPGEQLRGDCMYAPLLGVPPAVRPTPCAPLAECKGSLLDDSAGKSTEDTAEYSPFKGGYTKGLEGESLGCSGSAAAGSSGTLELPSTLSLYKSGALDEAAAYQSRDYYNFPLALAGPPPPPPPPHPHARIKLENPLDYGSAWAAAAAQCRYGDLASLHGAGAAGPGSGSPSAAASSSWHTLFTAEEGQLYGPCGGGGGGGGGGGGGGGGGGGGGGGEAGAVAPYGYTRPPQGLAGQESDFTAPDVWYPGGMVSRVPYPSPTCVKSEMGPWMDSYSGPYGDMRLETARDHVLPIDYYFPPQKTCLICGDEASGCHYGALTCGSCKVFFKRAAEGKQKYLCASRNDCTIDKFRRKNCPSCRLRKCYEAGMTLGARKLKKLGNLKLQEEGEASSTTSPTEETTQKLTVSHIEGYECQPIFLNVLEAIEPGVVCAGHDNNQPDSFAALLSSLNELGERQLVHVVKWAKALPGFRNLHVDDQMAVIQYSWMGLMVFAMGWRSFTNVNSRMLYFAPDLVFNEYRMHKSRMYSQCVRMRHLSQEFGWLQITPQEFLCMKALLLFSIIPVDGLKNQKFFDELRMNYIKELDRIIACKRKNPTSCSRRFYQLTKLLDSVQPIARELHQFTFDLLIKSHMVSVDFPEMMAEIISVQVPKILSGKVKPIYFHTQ

The target is the same in test [15]. Briefly: qHTS assay to identify small molecule agonists of the androgen receptor (AR) signaling pathway (AID 743036; active = well fitted activation curve with a large enough effect in the signal ratio in the repeat runs, with a control signal flat, not every such curve was filed as active; the % refers to the signal ratio). In outline: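 Screening used 2,000 AR-bla HEK293 cells per well, treated 16 h at 37C with test compounds in DMSO alongside positive and DMSO-only controls; beta-lactamase activity was then read by LiveBLAzer B/G FRET fluorescence after 2 h at room temperature.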

Test [16] has the same target. Briefly: qHTS assay to identify small molecule agonists of the androgen receptor (AR) signaling pathway using the MDA cell line (AID 743040; note: nearly all actives have a fitted effect of over 20% in size). An outline of the steps:
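Cells plated, 5 h at 37C/0% CO2; compound or DMSO pinned; 16 h at 37C; ONE-Glo added; luminescence measured after 30 min at room temperature. Reporter line: MDA-kb2 with MMTV-luciferase responsive to AR and GR.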

The target is the same in test [17]. Put plainly: qHTS assay to identify small molecule antagonists of the androgen receptor (AR) signaling pathway using the MDA cell line (AID 743042; note: nearly all actives have a fitted effect of over 55% in size). In outline:
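Antagonist mode: compounds plus R1881 agonist added to MDA-kb2 AR-luc cells, incubated 16 h at 37C. Luciferase reporter luminescence quantified, with multiplexed CellTiter-Fluor readout for cell viability.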

Test [18] relates to thyroid hormone receptor (rat, GH3 cells). Put plainly: qHTS assay to identify small molecule agonists of the thyroid receptor (TR) signaling pathway (AID 743066; calls by dose curve).
Test [19] in a line: qHTS assay to identify small molecule antagonists of the thyroid receptor (TR) signaling pathway (AID 743065). Note: nearly all actives have a fitted effect of over 55% in size. Note: potency is the fitted concentration of half-maximal effect. In outline:
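Antagonism measured as loss of luciferase signal in GH3 cells stably carrying a TRE-luciferase reporter, co-treated with compound and T3 (1 nM final) for 23.5 h at 37 C. Viability was read in the same well by CellTiter-Fluor.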

Aromatase (Homo sapiens), sequence (P11511 whole entry, looked up): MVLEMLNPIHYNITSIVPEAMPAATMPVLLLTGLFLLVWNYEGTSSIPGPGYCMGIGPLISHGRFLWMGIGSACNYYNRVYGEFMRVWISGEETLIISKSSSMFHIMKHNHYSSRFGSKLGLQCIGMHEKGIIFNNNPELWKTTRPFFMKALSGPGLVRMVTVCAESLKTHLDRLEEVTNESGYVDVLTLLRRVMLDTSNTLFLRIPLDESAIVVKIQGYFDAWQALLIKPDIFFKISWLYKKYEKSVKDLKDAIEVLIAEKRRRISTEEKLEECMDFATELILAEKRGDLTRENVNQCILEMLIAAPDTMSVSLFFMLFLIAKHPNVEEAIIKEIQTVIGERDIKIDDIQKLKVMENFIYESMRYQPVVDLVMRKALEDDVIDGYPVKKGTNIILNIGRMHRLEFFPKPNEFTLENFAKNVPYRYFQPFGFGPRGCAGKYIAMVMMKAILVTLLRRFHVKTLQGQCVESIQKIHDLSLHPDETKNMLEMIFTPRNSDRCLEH

On to `CNCCCC1c2ccccc2C=Cc2ccccc21`, for which the Potency result in [1], in test [5], in test [6], in test [8], in [9] and in [10] was “inactive” throughout. Also, the Potency result (in [11]; in test [12]; in test [13]; in the test with Aromatase (Homo sapiens)) was “inactive” in each case. The Potency in [2] was 4.52 µM (active); in test [3], 12.7 µM (active); in test [4] it was 11.4 µM (active); in [7], 4.52 µM (active).

Consider `O=C(O)Cc1ccc(-c2ccccc2)cc1`, for which the Potency result in test [1], in test [2], in [3], in [4], in test [14] and in test [15] was “inactive” throughout. For the same compound, the Potency result in [16], in test [6], in [17], in test [7], in test [8] and in test [9] was “inactive” each time. Moreover, the Potency entry (in test [10]; in [11]; in test [12]; in test [13]; in the test with Aromatase (Homo sapiens)) was “inactive” each time. In test [18], the compound was classed as inactive.

For the compound `CC(C)(CCl)c1ccccc1`, the Potency entry in test [1], in test [2], in test [3], in test [4], in [5] and in [6] was “inactive” in each case. In addition, the Potency result in test [19], in test [8], in test [9], in test [10], in test [11] and in test [12] was “inactive” throughout. Besides, the Potency result (in [13]; in the test with Aromatase (Homo sapiens)) was “inactive” throughout. Moreover, the result in [18] was inactive.

On to `CCCCC(CC)CNCC(CC)CCCC` (centres undefined), for which the Potency result in [1], in test [2], in test [3], in test [4], in [5] and in test [6] was “inactive” each time. Moreover, the Potency entry in test [7], in test [9] and in [13] was “inactive” each time. Further, the compound was called inactive in [18].

On to `COc1ccccc1N=Nc1c(S(=O)(=O)O)cc2cc(S(=O)(=O)O)cc(NC(C)=O)c2c1O`, for which the Potency result in test [1], in test [5] and in test [9] was “inactive” throughout. Besides, the Potency in [2] is 28.8 µM (active); in test [3], 18.2 µM (active); in [4], 14.4 µM (active); in test [7], 32.3 µM (active); in test [13], 28.8 µM (active). The compound was classed as inactive in test [18].

As for `COc1cc2[nH]c(=O)[nH]c(=O)c2cc1OC`, the Potency entry in test [1], in [2], in [3], in test [4], in [6] and in test [7] was “inactive” throughout. The Potency entry in [19], in test [8], in [9], in test [10], in test [12] and in [13] was “inactive” each time. The Potency entry with Aromatase (Homo sapiens) was “inactive”. Besides, the call in [18] was inactive.

Take `C/C=C/C=C/CCCCCCCO`: the Potency result in [1], in test [6], in test [8], in [9], in test [10] and in test [11] was “inactive” each time. Besides, the Potency entry (in test [12]; in test [13]; with Aromatase (Homo sapiens)) was “inactive” throughout. Moreover, the Potency is 21.7 µM (active) in test [2], 30.6 µM (active) in test [3], 24.3 µM (active) in test [4] and 61.1 µM (active) in test [19]. Besides, the compound was called inactive in test [18].

For the compound `O=C(CCCCCCC(=O)Nc1ccccc1)NO`, the Potency entry in [1], in [6], in [9], in test [10] and in test [13] was “inactive” in each case. Moreover, the Potency in test [2] was 1.06 µM (active); in [3], 531 nM (active) and 841 nM (active); in [4], 1.5 µM (active); in [19], 2.11 µM (active) and 2.66 µM (active); in [12] it was 5.96 µM (active) and 4.22 µM (active). The outcome in test [18] was inactive.

With `CCCCCCCCCCOS(=O)(=O)O`, the Potency entry in test [1], in test [2], in [3], in test [4], in test [5] and in [7] was “inactive” throughout. The Potency entry in test [8], in test [9], in [10], in test [11], in test [12] and in test [13] was “inactive” each time. The Potency entry in the test with Aromatase (Homo sapiens) is “inactive”. In addition, the result in test [18] was inactive.
